# Laboratory results as given in the supplement of paper PMC10338343.
# ± gives the standard deviation.
# System: EfPiwi piRISC loaded with L1MC piRNA (26 nt)
# Assay: pre-steady-state target cleavage rate (min^-1); auxiliary factor: 500 nM Ephydatia muelleri Gtsf1; guide: L1MC piRNA 5'p-UAACUAAAUACUAUGCAAGCUGUAGG; MIWI and MILI are mouse PIWI proteins and EfPiwi is from a freshwater sponge; tags in brackets are library labels; higher = faster piRNA-guided slicing of the target
# Method in brief: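 The pre-steady-state cleavage rate was calculated from a burst-and-steady-state fit. Data came from Cleave-'n-Seq, in which […] transcribed, DNA-blocked target RNA library was mixed with 1 nM active affinity-purified piRISC carrying one synthetic guide, with or without 500 nM GTSF1 partner protein, in HEPES–potassium acetate buffer at 33 °C for 0–8 or 0–960 min. Uncleaved targets were sequenced and normalised to depth and to weakly complementary targets, three trials were pooled, and k3 was capped at 0.0001 min^-1.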
row,Sequence,pre-steady-state target cleavage rate
1,UCCUGGUACAGCUUGCAUAGUAAUAAGUUA,0.00546 ± 0.0031
2,UCCUGGUACUGCUUGCAUAGUAUUUAGUAA,0.00428 ± 0.0018
3,UCCUGGAACAGCUUGCAUAGUAUUUUCAAA,0.00233 ± 0.0023
4,UCCUCCUACAGCUUGCAAAGUAUUAAGUUA,0.00696 ± 0.0033
5,UCCUCCUACACCUUGCAUAGUAUUUAGAAA,0.00377 ± 0.0021
6,UCCUGCUACAGCUUGCAUAGUUUUUUCAAA,0.00248 ± 0.0022
7,UCCUGGAUGAGCUUGCAUAGUAUUUAGUCUA,0.00413 ± 0.0026
8,UCCUGCUACAGCUUGCAUAUGUAUUUAGUUA,0.00294 ± 0.0023
9,UCCUCCUACAGCUUGCAUAGUAUUUUCAUA,0.00665 ± 0.0037
10,UCCUGCUUGAGCUUGCAUAGUAUUUUCAAA,0.00207 ± 0.0018
11,UCCUGGAUGUCCUUGCAUAGUAUUUAGUCUA,0.00301 ± 0.0024
12,UCCUGCUACAGCUUGCACUAGUAUUUAGUUA,0.00557 ± 0.0023
13,UCCUGGAUGAGCUUGCAUAGUAAUUAGUAA,0.00197 ± 0.0019
14,UCCUGCUACAGCUAGCAUAGUAUUUUGUUA,0.0057 ± 0.0021
15,UCCUGGAUCAGCUUGCAUAGUAUUAAGAUA,0.006 ± 0.0032
16,UCCUCCUACAGCUUGCAUAGAAUUUUGUUA,0.00325 ± 0.0016
17,UCCUCCUACAGCUUGCACUAGUAUUUAGUUA,0.0137 ± 0.0056
18,UCCUCCUACAGCUUGCAUAGUUUUUACUUA,0.00304 ± 0.0026
19,UCCUCCUACUGCUUGCAUAGUAUUUACAAA,0.0028 ± 0.0021
20,UCCUGGAACAGCUUGCAUACUAAUUAGUUA,0.00305 ± 0.0029
21,UCCUCCUACAGCUUGCAUAGUAUAAUGUAA,0.00413 ± 0.0027
22,UCCUCCUAGUGCUUGCAUAGUAUUUAGAAA,0.00361 ± 0.0021
23,UCCUGGAUCAGCUUGCAUAGGAUUUAGUUA,0.0025 ± 0.0024
24,UCCUGGUACAGCAUGCAUAGUAUUUAGAAA,0.00215 ± 0.002
